Source: PubChem (National Center for Advancing Translational Sciences (NCATS))
RE007 growth inh – less growth of the S. pombe RE007 Vpr strain; Potency, µM (series often up to 92.2 µM), inactives show at the highest dose activity change, negative = less growth, actives largely listed as inhibitors; 360,000 tested, 0.21% active; S. pombe RE007 Vpr strain, BacTiter-Glo ATP luminescence, 24 h; active means well fitted falling curve with a large enough effect; inconclusive means small, poorly fitted or top-dose-only effect; inactive means no such curve, though single readings can be large or run the other way; further: nearly all actives have a fitted effect of over 50% in size
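Fission yeast RE007 carrying one integrated HIV-1 vpr copy, seeded at OD 0.01 in PMG+AL medium with 23 nL pinned compound. Grown 24 h at 30 degrees; viability read by BacTiter-Glo luminescence after 5 min.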
Tb PYK inh – blocks Trypanosoma brucei pyruvate kinase; Q57TT1; TbPYK enzyme, Kinase-Glo Plus ATP luminescence, 45 min; Potency, µM (titrated, usually from 76.8 µM), for the others: at the highest dose activity, negative = inhibition, actives largely listed as inhibitors; 410,000 tested, 0.12% active; AID 624173; further: nearly all actives have a fitted effect of over 50% in size
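Quantitative HTS: titrated library compounds versus trypanosomal pyruvate kinase in TEA buffer (pH 7.2) containing KCl, MgCl2, BSA and Tween-20. Reactions were initiated with ADP, 130 uM final. Kinase-Glo Plus luminescence was read after 45 min at RT.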
Sm TGR block – blocks Schistosoma mansoni thioredoxin glutathione reductase. purified TGR, DTNB reduction, TNB absorbance 405 nm. Q962Y6. Potency, µM (titrated, usually from 114 µM), inactives show at the highest dose activity change, negative = inhibition, most hits filed as inhibitors. 360,000 tested, 3% active; further: nearly all actives have a fitted effect of over 60% in size
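First, TGR (20 nM dispensed) and NADPH were mixed with compound. Second, a 15 min room-temperature incubation followed. Third, further NADPH and then DTNB were added to start the reaction. Finally, TNB absorbance was monitored kinetically.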
LmPK inhibitor – LmPK (Leishmania mexicana) enzyme inhibition. 290,000 tested, 0.37% active. AID 1721. Potency, µM (titrated, usually from 57.5 µM), inactives show at the top dose activity change, negative = inhibition, hits mostly inhibitors. purified LmPK, Kinase-Glo ATP luminescence, 1 h. Q27686
Target sequence (Q27686 whole entry, looked up): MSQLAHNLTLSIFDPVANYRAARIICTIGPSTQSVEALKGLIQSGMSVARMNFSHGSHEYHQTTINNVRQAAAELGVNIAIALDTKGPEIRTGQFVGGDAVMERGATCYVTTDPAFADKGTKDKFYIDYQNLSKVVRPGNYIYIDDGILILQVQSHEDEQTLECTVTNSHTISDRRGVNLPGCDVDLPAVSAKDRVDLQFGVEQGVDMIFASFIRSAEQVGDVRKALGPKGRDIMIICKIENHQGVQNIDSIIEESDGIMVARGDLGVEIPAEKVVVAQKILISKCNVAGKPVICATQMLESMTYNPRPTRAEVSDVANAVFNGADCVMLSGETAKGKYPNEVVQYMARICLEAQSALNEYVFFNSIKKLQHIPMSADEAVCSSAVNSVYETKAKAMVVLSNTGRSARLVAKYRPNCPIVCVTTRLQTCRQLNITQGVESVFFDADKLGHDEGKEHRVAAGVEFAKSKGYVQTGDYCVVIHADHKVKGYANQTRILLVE
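Kinase-Glo luminescence read after 1 h RT reaction of 0.1 nM LmPK with 0.5 mM PEP and 0.1 mM ADP. Activity scaled between uninhibited and enzyme-free controls.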
AMA1 RON2 block – inhibitors of Plasmodium falciparum AMA1-RON2 interaction; AlphaScreen AMA1-biotinylated RON2 peptide binding; Potency, µM (highest dose often 58.2 µM), for the others: at the top dose activity change, negative = inhibition, usual class: inhibitors; 360,000 tested, 0.2% active; AID 720542;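 further: 0% = vehicle wells and -100% = peptide control; nearly all actives have a fitted effect of over 45% in size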
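AMA1 (3D7) with his tag at 25 nM final met compounds first, then biotinylated RON2 peptide at 25 nM; detection used donor plus acceptor beads, 10 µg/mL apiece, read by AlphaScreen after 30 min at room temperature.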
An asterisk follows results filed as active; ! = not active in a repeat; [ ] = dose if it differs, or a comment. In the library only some 3.2% were active in any assay of this set; here they are far more common. Unless noted, the call rests on the fitted dose curve; in most records, active means well fitted curve in the direction sought with a large enough effect; inconclusive means small, poorly fitted or top-dose-only effect, or another doubt; inactive means no such curve, though single readings can be large; an effect the other way counts as inactive or inconclusive. Unless noted, on the % scale 0 is the no-effect control and ±100 the full control effect; potency means the concentration at half of the fitted maximal effect.

For COc1ccccc1N1CCN(CC(=O)c2ccc3ccn(C(C)=O)c3c2)CC1 the results were RE007 growth inh -1%, Tb PYK inh -5%, Sm TGR block 25µM*, LmPK inhibitor 15% and AMA1 RON2 block 18%.
`Cc1cccc(N=C2NC(=O)/C(=C/C=C/c3ccco3)S2)c1` gave RE007 growth inh -26%, Tb PYK inh 1%, Sm TGR block 40µM*, LmPK inhibitor -6% and AMA1 RON2 block -5%.
COc1ccc(N(CC(=O)NCCc2ccc(C)cc2)S(=O)(=O)c2c(C)nn(C)c2C)cc1 was read as Tb PYK inh -2% and Sm TGR block 1%.
For Cc1ccc(-c2cn3nc(N4CCCC(C(=O)NCc5ccc(F)cc5)C4)sc3n2)cc1 (centres undefined) the results were Tb PYK inh 3%[15.4 µM] and Sm TGR block 0%.
Cc1c(Cl)cccc1NC(=O)c1ccc2nc(C(C)C)oc2c1 was read as Tb PYK inh -6% and Sm TGR block -8%.
`O=C(c1ccco1)N(CCC(c1ccccc1)c1ccco1)Cc1ccco1` (centres undefined) gave RE007 growth inh 33%, Tb PYK inh -7%, Sm TGR block 10µM*, LmPK inhibitor 10% and AMA1 RON2 block -24%.
For O=C(/C=C1\C(=O)Nc2ccccc21)/C=C1\C(=O)Nc2ccccc21 the results were RE007 growth inh -6%, Tb PYK inh inconclusive, Sm TGR block 13µM*, LmPK inhibitor inconclusive and AMA1 RON2 block -16%.
`O=C1C2C3C=CC(CO)(O3)C2C(=O)N1c1ccc(-c2ccccc2)cc1` (centres undefined) gave Sm TGR block 0.5µM* and LmPK inhibitor inconclusive.
`Cc1ccc(CNC(=O)CCC2CCCN(C(=O)CCC(F)(F)F)C2)o1` (centres undefined) gave RE007 growth inh 7%, Tb PYK inh -8%, Sm TGR block 13µM*, LmPK inhibitor 4% and AMA1 RON2 block -5%.
`C=CCOc1cccc(C2C(C(=O)c3ccc(C)o3)=C(O)C(=O)N2Cc2ccncc2)c1` (centres undefined) gave RE007 growth inh 3%, Tb PYK inh -27%, Sm TGR block inconclusive, LmPK inhibitor 6% and AMA1 RON2 block -12%.
`O=c1sc(/C=N/Nc2ccccc2)c(Cl)n1Cc1ccccc1` gave RE007 growth inh -7%, Tb PYK inh -7%, Sm TGR block 7.9µM*, LmPK inhibitor 10% and AMA1 RON2 block -16%.
`C#CCOCCOCCOCCNc1nc(N2CCN(C(=O)CCCCCCCCCCNC(=O)[C@H](CO)n3cc(CCCCCN)nn3)CC2)nc(N2CCN(C(=O)CCCCCCCCCCNC(=O)[C@H](CCCN=C(N)N)n3cc(C[C@@H](C)CC)nn3)CC2)n1` gave Sm TGR block 45µM*.
Screening COc1ccc(N2c3ccccc3CN(Cc3ccccc3)[C@@H](C)[C@H]2Cc2c(C)cccc2C)cc1 returned RE007 growth inh -12% and AMA1 RON2 block -25%.
`CCOc1ccccc1C1Nc2ccccc2-c2nnc(SCc3ccccc3)nc2O1` (centres undefined) gave Tb PYK inh -2% and Sm TGR block 2%.
For O=C(/C=C/c1ccccc1[N+](=O)[O-])Oc1ccccc1 the results were Sm TGR block 5% and LmPK inhibitor -6%.
CCN(Cc1ccccc1)c1ncnc2c1nnn2C was read as Tb PYK inh 1% and Sm TGR block 12%.
`CCCCN(C)C(=O)C1CCCN(c2ncnc3onc(C)c23)C1` (centres undefined) gave Tb PYK inh 5% and Sm TGR block 10%.
COc1ccc(CN2COc3ccc4c(C)cc(=O)oc4c3C2)cc1 was read as Tb PYK inh -2% and Sm TGR block -5%.
`CCOc1ccc(C(=O)NC2CCN(C(=S)NCc3ccco3)CC2)cc1` gave RE007 growth inh -13%, Tb PYK inh 7%, Sm TGR block -7%, LmPK inhibitor 2% and AMA1 RON2 block -3%.
CCOC(=O)C1CCN(CC(=O)c2c(C)[nH]c3ccccc23)CC1 was read as RE007 growth inh 0%, Tb PYK inh inconclusive, Sm TGR block 35µM*, LmPK inhibitor -1% and AMA1 RON2 block 7%.
Screening O=C(N/N=C/c1ccoc1)c1ccc(Cl)cc1 returned RE007 growth inh 11%, Tb PYK inh 6%, Sm TGR block 45µM*, LmPK inhibitor -16% and AMA1 RON2 block -3%.
